# Data taken from ChEMBL document CHEMBL1157539, “Thousands of chemical starting points for antimalarial lead identification” (Nature, 2010).
# System: HepG2
# Experiment: GSK_TCMDC: Percent inhibition of human HepG2 cell line. Test compounds present at 10uM.
# Type: functional
row,Structure (SMILES),Inhibition
1,O=S(=O)(c1ccc2cc[nH]c2c1)N1CCC[C@@H]1CCN1CCC(c2c[nH]c3cnccc23)CC1,13%
2,COc1ccc2ccccc2c1CNCC1CCN(CC2CCCCC2)CC1.O=C(O)C(F)(F)F,23%
3,O=C1COc2ccc3ccccc3c21,0%
4,Cc1c(CNCCCNc2cc(=O)c3ccccc3[nH]2)sc(-c2ccco2)c1Br.Cl,0%
5,CC=CC(=O)N1CCN(c2nccc(-c3ccc(C(C)(C)C)cc3)n2)CC1,20%
6,Cc1ccc(NC(=O)c2cccc(N3CCN(c4ccncc4)CC3)c2)cc1F.O=C(O)C(F)(F)F,43%
7,O=C(O)C(F)(F)F.c1ccc(CNCc2cccc(-c3ccc(-c4nc5ccccc5[nH]4)cc3)c2)cc1,10%
8,CC1(C)N=C(N)N=C(N)N1c1cccc(I)c1.Cl,68%
9,Cc1cc(N[C@@H](Cc2ccccc2)C(=O)NC2CCCC2)nc(NCc2ccccc2C)n1.O=C(O)C(F)(F)F,2%
10,COc1cccc(OC2CCN(C(=O)c3cc(C(C)(C)C)nn3Cc3ccccc3)CC2)c1,3%
11,CCn1ncc2c(N3CCCC3=O)cc(C(=O)N[C@@H](Cc3ccccc3)[C@H](O)CNC(C)(C)c3cccc(C(F)(F)F)c3)cc21,10%
12,CCCCn1c(Sc2ccc(C#N)c([N+](=O)[O-])c2)nnc1-c1cccc(Cl)c1,30%
13,Br.COc1ccc(CCON2C(=N)N=C(N)NC2(C)C)cc1OC,64%
14,Cc1ccc(Cn2cnc(N3CC(C)NC(C)C3)cc2=O)cc1NC(=O)Nc1ccc(-c2ccccc2)cc1.O=C(O)C(F)(F)F (centres undefined),18%
